Assay results as given in the supplement of paper PMC12669032.

system: Akkermansia muciniphila; assay: growth AUC relative to DMSO control (median of replicates) (fraction); higher = more growth (less inhibition), active = hit call of the paper; settings: 20 µM; 24 h
Procedure, shortened: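 Gut bacteria were grown singly in mGAM at 37 °C without oxygen, from OD600 0.05, alongside 20 µM compound in 1% DMSO, and OD600 was read each hour for 24 h. Area under the growth curve was normalised to the median of solvent-only wells per plate, or to row and column medians on the industrial chemical plate. The minimum OD was set to 0 beforehand, and the reported value is the median of three biological replicates grown on separate days.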

Row | SMILES | growth AUC
1 | C=CCOC(Cn1ccnc1)c1ccc(Cl)cc1Cl.O=S(=O)(O)O (configuration not stated) | 0.744 (inactive)
2 | c1ccc(-c2ccccc2)cc1 | 1.09 (inactive)
3 | CCOC(=O)C(SP(=S)(OC)OC)c1ccccc1 (configuration not stated) | 0.867 (inactive)
4 | Nc1nc(N)nc(Cl)n1 | 1.01 (inactive)
5 | NC(=O)/N=C1/SCCN1Cc1ccc(Cl)nc1 | 0.782 (inactive)
6 | CON(C)C(=O)Nc1ccc(Br)c(Cl)c1 | 0.863 (inactive)
7 | CC(C)C(C(=O)OC(C#N)c1cccc(Oc2ccccc2)c1)c1ccc(OC(F)F)cc1 (configuration not stated) | 0.959 (inactive)
8 | O=[N+]([O-])c1c(Cl)c(Cl)cc(Cl)c1Cl | 1.02 (inactive)
9 | Clc1ccc(C2(Cn3cncn3)CC(Br)CO2)c(Cl)c1 (configuration not stated) | 1.07 (inactive)
10 | CC(C)N1C(=O)N(c2ccccc2)CSC1=NC(C)(C)C | 0.893 (inactive)
11 | CNC1=C(c2cccc(C(F)(F)F)c2)C(=O)C(c2ccccc2)O1 (configuration not stated) | 0.993 (inactive)
12 | CCOP(=S)(OCC)Oc1cc(C)nc(C(C)C)n1 | 1.04 (inactive)
13 | CCOP(=S)(OCC)SCS(=O)(=O)C(C)(C)C | 0.89 (inactive)
14 | COc1nc(C)nc(NC(=O)NS(=O)(=O)c2ccccc2Cl)n1 | 0.942 (inactive)
15 | CCOP(=S)(OCC)Oc1cnccn1 | 0.892 (inactive)
16 | O=c1[nH]c2c(c(=O)n1C1CCCCC1)CCC2 | 0.895 (inactive)
17 | COC[C@H](C)N(C(=O)CCl)c1c(C)csc1C | 1.08 (inactive)
